# Measured values: PubChem BioAssay (EPA / NIEHS)
# “And” between values parts separate entries of the source, which are not always exact repeats. Equal entries are not always repeated. Records with an inconclusive call do not appear. The source made the active and inactive calls. Rule for the calls, unless noted: active = hit-call score of the fitted dose curve at least 0.9, where 1 is the maximum; inactive = score below 0.9.
# Read-out: Monokine induced gamma interferon (MIG), CXCL9 (gene 4283)
# Assay: BSK_3C_MIG: BioMAP Diversity Plus: 3C Assay for Monokine induced gamma interferon (MIG) Biomarker Activity (AID 2283021);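 for AC50: MIG protein level measured by immunoassay in the treated endothelial cultures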
# Details: primary human endothelial cells (HUVEC); actives raise or lower the signal
# How it was run: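 Endothelial primary cells (human umbilical vein) are dosed with test chemical in the 3C system. MIG levels are measured by ELISA at 24 h and fitted in both directions relative to DMSO.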
SMILES,outcome,AC50
Nc1ccc(N)c(Cl)c1,inactive,
S=C(NC1CCCCC1)NC1CCCCC1,inactive,
CCOC(=O)c1ccccc1C(=C1C=C(Br)C(=O)C(Br)=C1)c1cc(Br)c(O)c(Br)c1,,23.6 µM (active) and 21.7 µM (active)
CC(C)C(=O)C(C)C,inactive,
C=CC=CC=CCCCCC,inactive,
C=C[Si](OC(C)=O)(OC(C)=O)OC(C)=O,inactive,
CCO[Si](C)(OCC)OCC,inactive,
CO[Si](OC)(OC)c1ccccc1,inactive,

# Molecular target: human Vitamin D Receptor (VDR), VDR (gene 7421) (UniProt P11473)
# Assay: ATG_VDR_TRANS: Attagene TRANS-FACTORIAL HepG2 Assay for human Vitamin D Receptor (VDR) (AID 2283022; active = hit-call score of the fitted dose curve at least 0.9, where 1 is the maximum)
# Details: not given
# How it was run: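 HepG2 cells were transiently transfected with GAL4-UAS reporter units and a chimeric VDR-Gal4 construct, then dosed for 24 hours. Reporter mRNA was quantified by RT-PCR, fluorescent labeling, HpaI digestion and capillary electrophoresis; gain of signal analysed vs DMSO.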
# Chain of human Vitamin D Receptor (VDR), VDR (gene 7421) (P11473 whole entry, looked up): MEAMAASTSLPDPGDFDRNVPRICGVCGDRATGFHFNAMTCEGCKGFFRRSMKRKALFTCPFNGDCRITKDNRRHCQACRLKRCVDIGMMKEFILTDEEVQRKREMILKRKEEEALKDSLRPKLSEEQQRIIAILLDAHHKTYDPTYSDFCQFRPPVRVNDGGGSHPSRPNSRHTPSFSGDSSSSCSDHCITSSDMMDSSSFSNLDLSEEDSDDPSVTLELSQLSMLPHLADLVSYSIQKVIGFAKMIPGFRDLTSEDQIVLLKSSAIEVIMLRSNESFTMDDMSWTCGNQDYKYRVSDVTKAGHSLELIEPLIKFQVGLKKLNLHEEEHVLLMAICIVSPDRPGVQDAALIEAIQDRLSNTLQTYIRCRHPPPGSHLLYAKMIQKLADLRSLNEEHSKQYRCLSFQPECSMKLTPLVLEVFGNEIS
SMILES,outcome,AC50
O=C(O)CC(C(=O)O)C(CC(=O)O)C(=O)O (stereo not given),inactive,
O=S(=O)(O)CC(O)CCl (stereo not given),inactive,
Nc1ccc(N)c(Cl)c1,inactive,
OC1OCCOC1O (stereo not given),inactive,
S=C(NC1CCCCC1)NC1CCCCC1,inactive,
CCCCC(CC)CCC(CC(C)C)OS(=O)(=O)O (stereo not given),inactive,
Cn1c([N+](=O)[O-])cnc1COC(N)=O,inactive,
CC1(C)S[C@@H]2[C@H](NC(=O)COc3ccccc3)C(=O)N2[C@H]1C(=O)O,inactive,
CCCCCCCCCCCCCCCC[n+]1ccccc1,,26.8 µM (active)
c1cc(N(CC2CO2)CC2CO2)ccc1OCC1CO1 (stereo not given),inactive,
CCc1c(C(=O)O)c(=O)cnn1-c1ccc(Cl)cc1,inactive,
CCCCC/C=C\CCC=O,inactive,
C=CC(=O)OCCOC1C2CCC1C1CC=CC12 (stereo not given),inactive,
O=c1c2ccccc2nnn1CCl,inactive,
O=P(O)(O)Oc1ccccc1,inactive,
CCCC(C)CCC(C)=O (stereo not given),inactive,
NCCCN1CCN(CCCN)CC1,inactive,
Cn1c(=O)[nH]c2ncn(C)c2c1=O,inactive,
CCCCCCOc1cc(C)c(O)c(C)c1C,inactive,
O=C(Oc1ccccc1)c1ccc2ccccc2c1O,inactive,
C=C(C)[C@@H]1CCC2=CCC[C@@H](C)[C@]2(C)C1,inactive,
CCCCCCCOC(=O)CCC,inactive,
CO[Si](OC)(OC)c1ccccc1,inactive,
OCCc1ccncc1,inactive,
Cc1cc(C)c(C)cc1C,inactive,
O=C(O)c1cc2ccccc2nc1C(=O)O,inactive,
Nc1nc2ccccc2[nH]1,inactive,
FC(F)=C(F)OC(F)(F)C(F)(F)C(F)(F)F,inactive,
c1cc(C(c2ccc(OCC3CO3)cc2)C(c2ccc(OCC3CO3)cc2)c2ccc(OCC3CO3)cc2)ccc1OCC1CO1 (stereo not given),inactive,

# Read-out: not listed separately
# Assay: BSK_3C_SRB: Viability Assessment in the BioMAP Diversity Plus: 3C Assay (AID 2283023);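 note: fitted both ways against DMSO so a hit may be signal rise or drop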
# Details: primary human endothelial cells (HUVEC)
# How it was run: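 Human umbilical vein endothelial cells in the 3C system, treated 24 h. Total protein measured by 0.1% sulforhodamine B staining after 10% TCA fixation, read at 560 nm; bidirectional fit versus DMSO.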
SMILES,AC50,outcome
Nc1ccc(N)c(Cl)c1,28.6 µM (active) and 30.6 µM (active),
S=C(NC1CCCCC1)NC1CCCCC1,,inactive
CCOC(=O)c1ccccc1C(=C1C=C(Br)C(=O)C(Br)=C1)c1cc(Br)c(O)c(Br)c1,21.7 µM (active) and 23.7 µM (active),
CC(C)C(=O)C(C)C,,inactive
C=CC=CC=CCCCCC,,inactive
C=C[Si](OC(C)=O)(OC(C)=O)OC(C)=O,,inactive
CCO[Si](C)(OCC)OCC,,inactive
CO[Si](OC)(OC)c1ccccc1,,inactive

# Read-out: Matrix Metallopeptidase 1 (MMP1), MMP1 (gene 4312)
# Assay: BSK_BE3C_MMP1: BioMAP Diversity Plus: BE3C Assay for Matrix Metallopeptidase 1 (MMP1) Biomarker Activity (AID 2283024)
# Details: primary human bronchial epithelial cells; actives raise or lower the signal
# How it was run: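 MMP1 signal, measured by ELISA after a 24 h chemical exposure of human primary bronchial epithelial cells, is analysed with bidirectional fitting using DMSO as negative control.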
SMILES,AC50,outcome
Nc1ccc(N)c(Cl)c1,150 nM (active) and 1.5 µM (active),
S=C(NC1CCCCC1)NC1CCCCC1,,inactive
CCOC(=O)c1ccccc1C(=C1C=C(Br)C(=O)C(Br)=C1)c1cc(Br)c(O)c(Br)c1,,inactive
CC(C)C(=O)C(C)C,,inactive
C=CC=CC=CCCCCC,,inactive
C=C[Si](OC(C)=O)(OC(C)=O)OC(C)=O,,inactive
CCO[Si](C)(OCC)OCC,,inactive
CO[Si](OC)(OC)c1ccccc1,,inactive

# Read-out: not listed separately
# Assay: BSK_3C_Vis: BioMAP Diversity Plus: 3C Assay for Morphology Visualization (AID 2283025);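 note: fitted both ways so gain or loss versus DMSO counts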
# Details: primary human endothelial cells (HUVEC)
# How it was run: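 Morphology read by light microscopy serves as a background control for the multiplexed 3C assay in human umbilical vein endothelial cells, taken 24 h after dosing, with DMSO as the negative control and bidirectional curve fitting.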
row,SMILES,outcome
1,S=C(NC1CCCCC1)NC1CCCCC1,inactive
2,CC(C)C(=O)C(C)C,inactive
3,C=CC=CC=CCCCCC,inactive

# Read-out: Pselectin, SELP (gene 6403)
# Assay: BSK_4H_Pselectin: BioMAP Diversity Plus: 4H Assay for Pselectin Biomarker Activity (AID 2283026)
# Details: primary human endothelial cells (HUVEC); actives raise or lower the signal
# How it was run: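 Endothelial primary cells (human umbilical vein) are dosed, incubated 24 h, and assayed for surface P-selectin by ELISA; responses in either direction are fitted relative to the DMSO negative control.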
SMILES,AC50,outcome
Nc1ccc(N)c(Cl)c1,6.21 µM (active) and 3.97 µM (active),
S=C(NC1CCCCC1)NC1CCCCC1,,inactive
CCOC(=O)c1ccccc1C(=C1C=C(Br)C(=O)C(Br)=C1)c1cc(Br)c(O)c(Br)c1,21.9 µM (active) and 19.8 µM (active),
CC(C)C(=O)C(C)C,,inactive
C=CC=CC=CCCCCC,,inactive
C=C[Si](OC(C)=O)(OC(C)=O)OC(C)=O,,inactive
CCO[Si](C)(OCC)OCC,,inactive
CO[Si](OC)(OC)c1ccccc1,,inactive

# Read-out: not listed separately
# Assay: BSK_4H_SRB: Viability Assessment in the BioMAP Diversity Plus: 4H Assay (AID 2283027);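 note: cells exposed to compound for 24 h before staining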;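 for AC50: curves fitted both ways versus DMSO so AC50 may be loss or gain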
# Details: primary human endothelial cells (HUVEC)
# How it was run: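 Cytotoxicity readout: sulforhodamine B (0.1%) staining of total protein after 10% TCA fixation, measured at 560 nm in human umbilical vein endothelium at 24 h. DMSO set the baseline; fitting was bidirectional.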
SMILES,AC50,outcome
Nc1ccc(N)c(Cl)c1,27.4 µM (active) and 30.5 µM (active),
S=C(NC1CCCCC1)NC1CCCCC1,,inactive
CCOC(=O)c1ccccc1C(=C1C=C(Br)C(=O)C(Br)=C1)c1cc(Br)c(O)c(Br)c1,19.1 µM (active) and 20.3 µM (active),
CC(C)C(=O)C(C)C,,inactive
C=CC=CC=CCCCCC,,inactive
C=C[Si](OC(C)=O)(OC(C)=O)OC(C)=O,,inactive
CCO[Si](C)(OCC)OCC,,inactive
CO[Si](OC)(OC)c1ccccc1,,inactive

# Read-out: Urokinase-type plasminogen activator receptor (uPAR), PLAUR (gene 5329)
# Assay: BSK_4H_uPAR: BioMAP Diversity Plus: 4H Assay for Urokinase-type plasminogen activator receptor (uPAR) Biomarker Activity (AID 2283030)
# Details: primary human endothelial cells (HUVEC); actives raise or lower the signal
# How it was run: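 Human umbilical vein endothelial cells in the 4H system, 24 h after chemical dosing. Cell-surface uPAR measured by ELISA, fitted in both directions versus DMSO; cytotoxicity checked by SRB total protein in parallel cultures.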
SMILES,outcome,AC50
Nc1ccc(N)c(Cl)c1,inactive,
S=C(NC1CCCCC1)NC1CCCCC1,inactive,
CCOC(=O)c1ccccc1C(=C1C=C(Br)C(=O)C(Br)=C1)c1cc(Br)c(O)c(Br)c1,,15.6 µM (active) and 15.8 µM (active)
CC(C)C(=O)C(C)C,inactive,
C=CC=CC=CCCCCC,inactive,
C=C[Si](OC(C)=O)(OC(C)=O)OC(C)=O,inactive,
CCO[Si](C)(OCC)OCC,inactive,
CO[Si](OC)(OC)c1ccccc1,inactive,
